The results in this text go back to PMC7862700, “An all-to-all approach to the identification of sequence-specific readers for epigenetic DNA modifications on cytosine”.

Assay in all cases: DAPPL (digital affinity profiling via proximity ligation, sequencing); 10 mM Tris-HCl pH 7.5, 50 mM NaCl, 1 mM DTT, 4% glycerol, room temperature, 30 min; GST-TFs on glutathione beads, 16-mer random dsDNA library, 0.1% formaldehyde crosslink after washing; high values mean tight binding
One assay addresses T1, FLI1 (Homo sapiens, UniProt Q01543 1-452).
T1 sequence: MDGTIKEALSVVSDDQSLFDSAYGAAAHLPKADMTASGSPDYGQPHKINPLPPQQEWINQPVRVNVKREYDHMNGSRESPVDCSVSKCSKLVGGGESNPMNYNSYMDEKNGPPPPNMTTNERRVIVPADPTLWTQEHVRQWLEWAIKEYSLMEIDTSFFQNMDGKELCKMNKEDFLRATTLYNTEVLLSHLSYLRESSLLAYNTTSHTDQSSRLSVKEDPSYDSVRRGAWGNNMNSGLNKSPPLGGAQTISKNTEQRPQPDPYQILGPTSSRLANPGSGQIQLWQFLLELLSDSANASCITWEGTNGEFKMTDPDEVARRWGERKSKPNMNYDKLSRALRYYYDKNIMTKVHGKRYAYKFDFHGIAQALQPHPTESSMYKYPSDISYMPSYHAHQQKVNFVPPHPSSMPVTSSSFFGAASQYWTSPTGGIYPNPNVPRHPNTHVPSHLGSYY
The conditions noted are these: protein: recombinant; tags: N-terminal GST; dsDNA, one strand shown. The essentials: (§1)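 Binding signal is given per hexamer as its read frequency for a factor divided by its frequency in the tag-only sample. GST-fused human transcription factors were expressed in yeast, captured on glutathione beads, barcoded with DNA and pooled with that sample, then incubated with 200 nmole of a 16-mer random double-stranded DNA library in Tris/NaCl/DTT/glycerol buffer for 30 min at room temperature. The pools were then washed, crosslinked, proximity-ligated, amplified by PCR and sequenced on an Illumina NextSeq500.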

In another assay the target is T2, ELK1 (Homo sapiens, UniProt P19419 1-428).
T2 sequence: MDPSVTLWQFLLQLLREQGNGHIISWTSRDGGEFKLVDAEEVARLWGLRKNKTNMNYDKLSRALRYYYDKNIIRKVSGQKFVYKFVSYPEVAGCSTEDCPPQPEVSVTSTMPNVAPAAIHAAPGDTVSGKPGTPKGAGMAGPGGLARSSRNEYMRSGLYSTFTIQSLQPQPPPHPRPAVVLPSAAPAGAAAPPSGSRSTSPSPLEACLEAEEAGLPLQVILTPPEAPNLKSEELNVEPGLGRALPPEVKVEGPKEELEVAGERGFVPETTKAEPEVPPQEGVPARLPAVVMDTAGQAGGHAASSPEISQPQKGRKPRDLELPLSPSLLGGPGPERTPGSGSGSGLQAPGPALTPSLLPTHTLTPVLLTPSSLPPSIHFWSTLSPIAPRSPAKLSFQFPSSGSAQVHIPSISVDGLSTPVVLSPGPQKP
The following applies: protein: recombinant; tags: N-terminal GST; dsDNA, one strand shown. An outline of the steps: as §1

The target in another assay is T3, GABPA (Homo sapiens, UniProt Q06546 1-454).
T3 sequence: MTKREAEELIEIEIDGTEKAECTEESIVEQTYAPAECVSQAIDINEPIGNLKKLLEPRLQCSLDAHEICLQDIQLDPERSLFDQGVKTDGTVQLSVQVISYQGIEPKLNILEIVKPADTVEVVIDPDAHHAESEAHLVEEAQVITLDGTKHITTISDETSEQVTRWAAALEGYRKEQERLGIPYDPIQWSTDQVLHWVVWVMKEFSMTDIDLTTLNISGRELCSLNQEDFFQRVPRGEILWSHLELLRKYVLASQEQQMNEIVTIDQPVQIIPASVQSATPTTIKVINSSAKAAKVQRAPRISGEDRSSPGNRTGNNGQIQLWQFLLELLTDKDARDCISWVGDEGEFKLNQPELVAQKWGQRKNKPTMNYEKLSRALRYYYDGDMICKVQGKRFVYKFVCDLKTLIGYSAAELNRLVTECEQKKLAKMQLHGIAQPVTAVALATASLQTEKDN
The conditions noted are these: protein: recombinant; tags: N-terminal GST; dsDNA, one strand shown. An outline of the steps:
as §1

A further assay concerns the target T4, ERG (Homo sapiens, UniProt P11308 1-479).
T4 sequence: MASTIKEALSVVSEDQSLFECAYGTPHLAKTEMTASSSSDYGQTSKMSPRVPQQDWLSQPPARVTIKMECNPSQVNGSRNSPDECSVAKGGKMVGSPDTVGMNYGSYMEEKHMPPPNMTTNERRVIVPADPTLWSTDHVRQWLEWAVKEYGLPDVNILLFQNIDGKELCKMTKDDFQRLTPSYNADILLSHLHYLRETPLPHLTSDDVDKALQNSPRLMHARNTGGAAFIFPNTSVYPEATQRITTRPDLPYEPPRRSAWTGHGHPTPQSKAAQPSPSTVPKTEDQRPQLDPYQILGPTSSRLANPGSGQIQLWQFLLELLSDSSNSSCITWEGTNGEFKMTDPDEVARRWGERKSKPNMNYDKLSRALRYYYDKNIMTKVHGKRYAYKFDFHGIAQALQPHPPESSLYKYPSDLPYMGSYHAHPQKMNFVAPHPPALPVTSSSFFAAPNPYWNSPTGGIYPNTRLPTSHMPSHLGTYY
The conditions noted are these: protein: recombinant; tags: N-terminal GST; dsDNA, one strand shown. The essentials: as §1

The next assay concerns the target ELF1 (Homo sapiens, UniProt P32519 1-619). The following applies: protein: recombinant; tags: N-terminal GST; dsDNA, one strand shown. The essentials:
as §1

Another assay addresses T5, EHF (Homo sapiens, UniProt Q9NZC4 1-300).
T5 sequence: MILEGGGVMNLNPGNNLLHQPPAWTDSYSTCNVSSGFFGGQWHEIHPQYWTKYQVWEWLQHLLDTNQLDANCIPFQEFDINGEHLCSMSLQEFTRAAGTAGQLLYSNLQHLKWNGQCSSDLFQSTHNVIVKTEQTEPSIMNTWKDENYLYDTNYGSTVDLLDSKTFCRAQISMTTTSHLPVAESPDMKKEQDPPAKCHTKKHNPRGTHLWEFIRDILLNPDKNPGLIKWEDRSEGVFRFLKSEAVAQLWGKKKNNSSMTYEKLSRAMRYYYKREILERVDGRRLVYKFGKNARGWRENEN
The following applies: protein: recombinant; tags: N-terminal GST; dsDNA, one strand shown. The essentials: as §1

For another assay, the target named is SPI1 (Homo sapiens, UniProt P17947 1-270). The conditions noted are these: protein: recombinant; tags: N-terminal GST; dsDNA, one strand shown. An outline of the steps:
as §1

In another assay the target is SPIB (Homo sapiens, UniProt Q01892 1-262). The following applies: protein: recombinant; tags: N-terminal GST; dsDNA, one strand shown. The essentials:
as §1

The target of a further assay is T6, ELK3 (Homo sapiens, UniProt P41970 1-407).
T6 sequence: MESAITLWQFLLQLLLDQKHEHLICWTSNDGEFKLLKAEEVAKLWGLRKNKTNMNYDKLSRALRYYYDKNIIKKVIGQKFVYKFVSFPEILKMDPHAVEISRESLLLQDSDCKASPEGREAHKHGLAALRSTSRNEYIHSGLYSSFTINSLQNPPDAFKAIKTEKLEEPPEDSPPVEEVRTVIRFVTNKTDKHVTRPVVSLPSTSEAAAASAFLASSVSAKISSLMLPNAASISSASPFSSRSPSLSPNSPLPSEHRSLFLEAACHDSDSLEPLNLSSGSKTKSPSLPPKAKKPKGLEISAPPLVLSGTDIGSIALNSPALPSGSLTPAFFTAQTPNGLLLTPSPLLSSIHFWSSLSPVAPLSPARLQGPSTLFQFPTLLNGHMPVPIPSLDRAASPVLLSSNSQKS
The conditions noted are these: protein: recombinant; tags: N-terminal GST; dsDNA, one strand shown. The essentials:
as §1

The next assay addresses T7, FEV (Homo sapiens, UniProt Q99581 1-238).
T7 sequence: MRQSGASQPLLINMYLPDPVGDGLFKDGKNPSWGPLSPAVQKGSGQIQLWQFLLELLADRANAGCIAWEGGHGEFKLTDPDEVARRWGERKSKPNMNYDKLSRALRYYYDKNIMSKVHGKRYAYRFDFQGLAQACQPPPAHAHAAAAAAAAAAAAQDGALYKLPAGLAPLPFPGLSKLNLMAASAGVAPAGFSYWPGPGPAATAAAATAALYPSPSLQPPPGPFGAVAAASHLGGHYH
The conditions noted are these: protein: recombinant; tags: N-terminal GST; dsDNA, one strand shown. The essentials: as §1

In the next assay the target is ETV5 (Homo sapiens, UniProt P41161 1-510). The following applies: protein: recombinant; tags: N-terminal GST; dsDNA, one strand shown. The essentials:
as §1

The next assay deals with HSF1 (Homo sapiens, UniProt Q00613 1-529). The conditions noted are these: protein: recombinant; tags: N-terminal GST; chain copies: 3; dsDNA, one strand shown. An outline of the steps: as §1
A further assay has as its target T8, SPIC (Homo sapiens, UniProt Q8N5J4 1-248).
T8 sequence: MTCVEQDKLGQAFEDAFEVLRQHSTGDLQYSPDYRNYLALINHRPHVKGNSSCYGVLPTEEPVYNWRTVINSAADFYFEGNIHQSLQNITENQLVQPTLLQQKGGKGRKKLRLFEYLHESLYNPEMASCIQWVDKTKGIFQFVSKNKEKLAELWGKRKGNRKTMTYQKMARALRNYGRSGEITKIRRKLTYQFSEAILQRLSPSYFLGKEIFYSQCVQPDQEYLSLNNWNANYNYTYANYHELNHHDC
The following applies: protein: recombinant; tags: N-terminal GST; dsDNA, one strand shown. The essentials: as §1

The target in the next assay is ELF4 (Homo sapiens, UniProt Q99607 1-663). The following applies: protein: recombinant; tags: N-terminal GST; dsDNA, one strand shown. The essentials: as §1
In the next assay the target is T9, ELK4 (Homo sapiens, UniProt P28324-2 1-405).
T9 sequence: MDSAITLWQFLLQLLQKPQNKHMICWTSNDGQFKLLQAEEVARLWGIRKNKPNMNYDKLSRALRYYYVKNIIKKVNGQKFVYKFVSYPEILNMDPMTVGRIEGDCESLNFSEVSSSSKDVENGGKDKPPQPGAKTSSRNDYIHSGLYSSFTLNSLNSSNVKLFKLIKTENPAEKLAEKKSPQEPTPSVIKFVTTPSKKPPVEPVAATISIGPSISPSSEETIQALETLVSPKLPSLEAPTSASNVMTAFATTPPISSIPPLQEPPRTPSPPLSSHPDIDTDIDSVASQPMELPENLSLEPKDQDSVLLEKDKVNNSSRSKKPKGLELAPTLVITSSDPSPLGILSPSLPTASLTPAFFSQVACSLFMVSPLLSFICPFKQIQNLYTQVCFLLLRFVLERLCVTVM
The following applies: protein: recombinant; tags: N-terminal GST; dsDNA, one strand shown. The essentials:
as §1

In a further assay the target is T10, ETV2 (Homo sapiens, UniProt O00321 1-342).
T10 sequence: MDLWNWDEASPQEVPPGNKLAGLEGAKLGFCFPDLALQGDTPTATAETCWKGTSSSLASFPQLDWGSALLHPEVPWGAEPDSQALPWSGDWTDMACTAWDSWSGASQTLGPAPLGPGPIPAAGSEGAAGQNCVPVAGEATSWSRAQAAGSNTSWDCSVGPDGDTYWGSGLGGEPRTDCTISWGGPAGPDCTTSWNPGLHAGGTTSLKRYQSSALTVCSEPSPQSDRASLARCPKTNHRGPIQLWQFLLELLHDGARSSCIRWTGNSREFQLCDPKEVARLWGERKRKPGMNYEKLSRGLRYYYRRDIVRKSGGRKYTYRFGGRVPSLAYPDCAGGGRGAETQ
The conditions noted are these: protein: recombinant; tags: N-terminal GST; dsDNA, one strand shown. An outline of the steps: as §1

The target in the next assay is T11, ELF3 (Homo sapiens, UniProt P78545 1-371).
T11 sequence: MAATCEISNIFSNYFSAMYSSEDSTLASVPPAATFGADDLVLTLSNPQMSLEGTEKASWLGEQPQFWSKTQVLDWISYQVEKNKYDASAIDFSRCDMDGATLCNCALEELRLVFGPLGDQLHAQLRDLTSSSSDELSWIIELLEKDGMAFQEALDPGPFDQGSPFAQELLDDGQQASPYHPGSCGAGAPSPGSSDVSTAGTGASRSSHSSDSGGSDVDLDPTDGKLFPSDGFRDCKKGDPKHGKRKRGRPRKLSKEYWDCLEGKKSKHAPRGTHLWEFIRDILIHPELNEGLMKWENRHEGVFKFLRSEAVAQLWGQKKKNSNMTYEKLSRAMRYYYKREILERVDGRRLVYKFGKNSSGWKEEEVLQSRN
The conditions noted are these: protein: recombinant; tags: N-terminal GST; dsDNA, one strand shown. The essentials:
as §1

Another assay has as its target CRX (Homo sapiens, UniProt O43186 1-299). The following applies: protein: recombinant; tags: N-terminal GST; dsDNA, one strand shown. The essentials: as §1
The target in a further assay is ETV1 (Homo sapiens, UniProt P50549 1-477). The conditions noted are these: protein: recombinant; tags: N-terminal GST; dsDNA, one strand shown. An outline of the steps: as §1
Sequence of ETV1 (P50549 whole entry): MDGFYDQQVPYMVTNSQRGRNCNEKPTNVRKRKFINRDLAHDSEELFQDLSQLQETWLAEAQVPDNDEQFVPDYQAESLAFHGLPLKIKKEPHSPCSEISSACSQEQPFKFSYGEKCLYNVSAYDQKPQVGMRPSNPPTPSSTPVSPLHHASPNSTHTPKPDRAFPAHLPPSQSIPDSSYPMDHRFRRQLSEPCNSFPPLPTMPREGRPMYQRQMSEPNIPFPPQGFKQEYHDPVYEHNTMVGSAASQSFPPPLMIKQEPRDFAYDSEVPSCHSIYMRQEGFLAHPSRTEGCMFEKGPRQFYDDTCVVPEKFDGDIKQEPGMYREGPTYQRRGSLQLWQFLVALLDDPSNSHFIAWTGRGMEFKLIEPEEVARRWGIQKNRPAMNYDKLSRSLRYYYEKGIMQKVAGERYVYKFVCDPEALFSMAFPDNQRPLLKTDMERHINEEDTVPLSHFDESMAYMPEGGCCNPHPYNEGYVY

Sequence of HSF1 (Q00613 whole entry): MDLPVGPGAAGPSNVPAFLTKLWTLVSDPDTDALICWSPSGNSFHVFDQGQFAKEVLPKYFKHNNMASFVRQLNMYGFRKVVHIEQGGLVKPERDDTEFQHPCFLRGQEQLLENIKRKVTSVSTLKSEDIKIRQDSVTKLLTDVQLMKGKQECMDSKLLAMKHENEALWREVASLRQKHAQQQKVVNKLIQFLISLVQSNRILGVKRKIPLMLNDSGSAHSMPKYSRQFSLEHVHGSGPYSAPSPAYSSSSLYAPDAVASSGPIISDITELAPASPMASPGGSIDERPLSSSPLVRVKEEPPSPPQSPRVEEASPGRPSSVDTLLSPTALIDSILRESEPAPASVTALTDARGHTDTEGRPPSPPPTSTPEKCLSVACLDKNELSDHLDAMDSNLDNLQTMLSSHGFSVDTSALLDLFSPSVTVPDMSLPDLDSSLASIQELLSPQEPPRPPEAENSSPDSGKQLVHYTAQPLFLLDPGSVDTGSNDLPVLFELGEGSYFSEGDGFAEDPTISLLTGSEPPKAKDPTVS
Sequence of CRX (O43186 whole entry): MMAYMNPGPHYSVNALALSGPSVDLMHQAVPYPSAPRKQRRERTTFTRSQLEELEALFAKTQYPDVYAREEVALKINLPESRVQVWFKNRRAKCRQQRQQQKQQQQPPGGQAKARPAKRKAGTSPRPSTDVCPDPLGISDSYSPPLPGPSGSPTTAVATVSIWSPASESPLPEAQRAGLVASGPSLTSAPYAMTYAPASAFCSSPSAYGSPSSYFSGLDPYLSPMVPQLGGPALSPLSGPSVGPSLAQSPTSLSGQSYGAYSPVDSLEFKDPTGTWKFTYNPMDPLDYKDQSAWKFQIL
Sequence of SPIB (Q01892 whole entry): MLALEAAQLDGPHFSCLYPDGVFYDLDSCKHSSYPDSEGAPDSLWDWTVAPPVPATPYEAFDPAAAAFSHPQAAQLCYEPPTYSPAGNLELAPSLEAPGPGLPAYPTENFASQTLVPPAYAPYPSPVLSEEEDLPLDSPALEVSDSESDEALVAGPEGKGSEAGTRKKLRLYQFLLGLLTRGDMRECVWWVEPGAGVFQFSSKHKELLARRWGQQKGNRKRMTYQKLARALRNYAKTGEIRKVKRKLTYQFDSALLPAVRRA
Sequence of ELF4 (Q99607 whole entry): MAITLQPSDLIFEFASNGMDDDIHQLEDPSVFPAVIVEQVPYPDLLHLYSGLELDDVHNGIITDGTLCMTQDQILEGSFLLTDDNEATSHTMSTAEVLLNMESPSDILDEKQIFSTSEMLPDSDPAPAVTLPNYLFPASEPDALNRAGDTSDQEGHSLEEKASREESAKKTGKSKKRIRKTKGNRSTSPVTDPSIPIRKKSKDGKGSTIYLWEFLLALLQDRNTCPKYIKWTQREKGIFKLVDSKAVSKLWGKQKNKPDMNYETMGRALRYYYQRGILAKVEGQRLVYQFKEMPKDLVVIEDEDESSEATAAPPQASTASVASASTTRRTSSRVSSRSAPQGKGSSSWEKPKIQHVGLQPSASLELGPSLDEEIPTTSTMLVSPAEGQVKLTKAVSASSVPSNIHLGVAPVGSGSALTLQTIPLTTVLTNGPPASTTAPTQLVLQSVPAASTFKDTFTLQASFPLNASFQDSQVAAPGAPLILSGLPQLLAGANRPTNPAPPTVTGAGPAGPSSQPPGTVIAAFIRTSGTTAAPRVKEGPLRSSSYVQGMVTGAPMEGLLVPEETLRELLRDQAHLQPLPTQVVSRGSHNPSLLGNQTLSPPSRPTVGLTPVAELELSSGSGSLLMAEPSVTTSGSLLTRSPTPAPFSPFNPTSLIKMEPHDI
Sequence of ELF1 (P32519 whole entry): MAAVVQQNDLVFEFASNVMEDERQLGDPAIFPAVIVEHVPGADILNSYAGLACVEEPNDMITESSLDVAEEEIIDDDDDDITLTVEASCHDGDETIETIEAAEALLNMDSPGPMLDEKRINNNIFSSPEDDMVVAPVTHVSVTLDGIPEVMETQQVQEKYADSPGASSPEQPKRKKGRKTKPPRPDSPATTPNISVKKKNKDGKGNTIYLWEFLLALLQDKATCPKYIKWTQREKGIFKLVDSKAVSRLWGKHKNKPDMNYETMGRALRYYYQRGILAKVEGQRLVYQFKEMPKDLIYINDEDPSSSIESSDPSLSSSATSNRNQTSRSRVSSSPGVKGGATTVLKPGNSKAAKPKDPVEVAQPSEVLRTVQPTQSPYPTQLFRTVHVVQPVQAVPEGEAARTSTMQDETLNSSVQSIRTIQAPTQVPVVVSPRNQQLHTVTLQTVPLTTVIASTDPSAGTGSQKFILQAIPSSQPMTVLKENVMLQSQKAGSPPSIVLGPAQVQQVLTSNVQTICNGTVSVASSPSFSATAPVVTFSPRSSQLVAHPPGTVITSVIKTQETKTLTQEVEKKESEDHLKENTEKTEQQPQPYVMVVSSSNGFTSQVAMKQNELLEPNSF
Sequence of ETV5 (P41161 whole entry): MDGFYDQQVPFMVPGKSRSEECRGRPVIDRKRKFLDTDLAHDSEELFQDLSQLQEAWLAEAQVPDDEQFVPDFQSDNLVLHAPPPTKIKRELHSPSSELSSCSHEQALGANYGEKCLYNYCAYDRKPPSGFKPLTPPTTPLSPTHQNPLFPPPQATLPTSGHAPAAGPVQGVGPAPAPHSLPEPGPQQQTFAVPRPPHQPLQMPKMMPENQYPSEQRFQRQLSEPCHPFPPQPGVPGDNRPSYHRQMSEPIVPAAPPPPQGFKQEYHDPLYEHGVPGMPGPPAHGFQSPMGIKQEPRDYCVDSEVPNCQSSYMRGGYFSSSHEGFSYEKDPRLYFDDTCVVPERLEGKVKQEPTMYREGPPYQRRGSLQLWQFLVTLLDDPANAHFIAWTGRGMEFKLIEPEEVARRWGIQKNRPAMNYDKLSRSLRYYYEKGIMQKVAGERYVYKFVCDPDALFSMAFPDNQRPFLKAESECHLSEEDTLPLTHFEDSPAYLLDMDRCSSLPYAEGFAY

Take TTTCTG: the binding signal with FLI1 was 1.4 fold enrichment (6-mer frequency, TF over GST control); with ELK1, 1.35 fold enrichment (6-mer frequency, TF over GST control); in the assay with GABPA it was 1.36 fold enrichment (6-mer frequency, TF over GST control); with ERG, 1.33 fold enrichment (6-mer frequency, TF over GST control); in the assay with ELF1 it was 1.34 fold enrichment (6-mer frequency, TF over GST control); with EHF, 1.38 fold enrichment (6-mer frequency, TF over GST control). Further, the binding signal with SPI1 was 1.42 fold enrichment (6-mer frequency, TF over GST control); with SPIB, 1.3 fold enrichment (6-mer frequency, TF over GST control); in the assay with ELK3, 1.46 fold enrichment (6-mer frequency, TF over GST control); with FEV, 1.32 fold enrichment (6-mer frequency, TF over GST control); with ETV5 it was 1.31 fold enrichment (6-mer frequency, TF over GST control); with HSF1, 2.33 fold enrichment (6-mer frequency, TF over GST control). The binding signal in the assay with SPIC was 1.3 fold enrichment (6-mer frequency, TF over GST control); with ELF4 it was 1.39 fold enrichment (6-mer frequency, TF over GST control); with ELK4, 1.52 fold enrichment (6-mer frequency, TF over GST control); in the assay with ETV2, 1.36 fold enrichment (6-mer frequency, TF over GST control); with ELF3, 1.44 fold enrichment (6-mer frequency, TF over GST control); in the assay with CRX, 1.45 fold enrichment (6-mer frequency, TF over GST control). Further, the binding signal in the assay with ETV1 is 1.3 fold enrichment (6-mer frequency, TF over GST control).
